Test systems include SR leukemia; RPMI-8226 leukemia; OVCAR-8 ovarian; OVCAR-5 ovarian; OVCAR-4 ovarian; SK-OV-3 ovarian; IGROV1 ovarian; OVCAR-3 ovarian; HS 578T breast; NCI/ADR-RES ovarian; T-47D breast; MDA-MB-435 melanoma; SW-620 colon; MCF7 breast; HCT-116 colon; HCC-2998 colon; KM12 colon; BT-549 breast.
Assay in all cases: NCI-60 one-dose screen, 48 h (100 = growth as untreated, 0 = no growth, -100 = all killed)
What all share (details): 10 µM unless noted

In PubChem BioAssay (NCI) one finds growth data, which are given here for nine compounds.

About 83,000 compounds went through this panel and 20% of them were active in at least one assay; those are over-represented in the sample as a whole.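 Cells were grown in 96-well plates and exposed to the test compound at a single concentration for 48 hours; results are reported as percent growth, with values below 10 considered active.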 Unmarked numbers belong to inactive results. Active and inactive are the calls of the source.

For `Cc1ccc(S(=O)(=O)N(CCC(=O)O)c2ccccc2)cc1`, the growth with SR leukemia was 99.3%; in the test with RPMI-8226 leukemia it was 93.2%; in the test with OVCAR-8 ovarian, 101%; in the test with OVCAR-5 ovarian it was 111%; in the test with OVCAR-4 ovarian it was 114%; in the test with SK-OV-3 ovarian it was 105%. Besides, the growth was 123% with IGROV1 ovarian; 110% in the test with OVCAR-3 ovarian; 121% in the test with HS 578T breast; 110% with NCI/ADR-RES ovarian; 100% in the test with T-47D breast; 107% in the test with MDA-MB-435 melanoma. Further, the growth is 104% with SW-620 colon; 91.8% in the test with MCF7 breast; 95.1% in the test with HCT-116 colon; 112% in the test with HCC-2998 colon; 98.9% in the test on KM12 colon.

Consider `O=c1cc(-c2nccc3c2[nH]c2ccccc23)c2cc(Cl)ccc2o1`, for which the growth in the test with SR leukemia was 15.2%; in the test on RPMI-8226 leukemia it was 39.3%; in the test on OVCAR-8 ovarian, 54.4%; with OVCAR-5 ovarian it was 111%; in the test on OVCAR-4 ovarian it was 56.6%; with SK-OV-3 ovarian, 41.3%. In addition, the growth is 61.3% in the test on IGROV1 ovarian; 7.46% (active) in the test with OVCAR-3 ovarian; 37.3% in the test with HS 578T breast; 33.4% in the test with NCI/ADR-RES ovarian; 59.4% in the test with T-47D breast; 1.21% (active) with MDA-MB-435 melanoma. Also, the growth in the test on SW-620 colon is 34.3%; in the test with MCF7 breast, 27.2%; in the test with HCT-116 colon, 8.73% (active); in the test with HCC-2998 colon, 74.2%; in the test on KM12 colon, 29%.

On to `COC(=O)c1nc(-c2ccc(C)cc2)oc1N1CCOCC1`, for which the growth in the test with SR leukemia is 80.3%; with RPMI-8226 leukemia, 88%; in the test on OVCAR-8 ovarian, 107%; in the test with OVCAR-5 ovarian, 88.1%; in the test on OVCAR-4 ovarian, 109%; in the test with SK-OV-3 ovarian, 94.9%. In addition, the growth is 89.5% in the test on IGROV1 ovarian; 107% with OVCAR-3 ovarian; 108% in the test on HS 578T breast; 96.7% in the test with NCI/ADR-RES ovarian; 87.3% in the test on T-47D breast; 103% with MDA-MB-435 melanoma. The growth with SW-620 colon was 99.7%; in the test on MCF7 breast, 83%; in the test with HCT-116 colon it was 97.8%; in the test on HCC-2998 colon, 104%; with KM12 colon, 104%.

For the compound `Nc1ncc(-c2ccc3ncnc(N4CCc5cc(F)c(Cl)cc54)c3c2)cc1C=O`, the growth with SR leukemia was 18.7%; in the test with RPMI-8226 leukemia it was -4.54% (active); in the test with OVCAR-8 ovarian, 31.4%; in the test on OVCAR-5 ovarian, 9.67% (active); in the test with OVCAR-4 ovarian, 34.5%; in the test with SK-OV-3 ovarian it was -3.8% (active). For the same compound, the growth was -35.9% (active) in the test with IGROV1 ovarian; 0.575% (active) with OVCAR-3 ovarian; -18.9% (active) with HS 578T breast; 28.6% in the test with NCI/ADR-RES ovarian; 7.88% (active) with T-47D breast; 0.36% (active) in the test on MDA-MB-435 melanoma. Besides, the growth in the test on SW-620 colon was 37.9%; in the test on MCF7 breast it was 11.8%; with HCT-116 colon, 36.6%; in the test with HCC-2998 colon it was 21.2%; in the test with KM12 colon, 39.2%.

Turning to `CSc1nc(CC(C)C)c(C#N)c(=O)n1C`, the growth in the test on SR leukemia is 47.4%; in the test on RPMI-8226 leukemia, 64.5%; in the test with OVCAR-8 ovarian, 77.1%; with OVCAR-5 ovarian it was 74.7%; in the test with OVCAR-4 ovarian, 52.4%; in the test on SK-OV-3 ovarian, 87.7%. Besides, the growth with IGROV1 ovarian was 71.8%; with OVCAR-3 ovarian it was 61.3%; in the test with HS 578T breast, 58.4%; with NCI/ADR-RES ovarian, 72.5%; in the test on T-47D breast, 33.4%; in the test with MDA-MB-435 melanoma, 65.8%. Moreover, the growth in the test with SW-620 colon is 63.1%; with MCF7 breast, 38.7%; in the test on HCT-116 colon it was 60.4%; with HCC-2998 colon it was 79.4%; in the test with KM12 colon it was 86.5%.

For the compound `CN1CCN(Cc2ccc(NC(=O)c3cc(C#Cc4cnc(N)c5ncccc45)n(C)n3)cc2C(F)(F)F)CC1`, the growth in the test on SR leukemia is 2.23% (active); in the test on RPMI-8226 leukemia it was 69.2%; in the test with OVCAR-8 ovarian, 69.4%; in the test on OVCAR-5 ovarian it was 140%; with OVCAR-4 ovarian, 114%; in the test on SK-OV-3 ovarian it was 111%. Moreover, the growth in the test with IGROV1 ovarian is 113%; in the test on OVCAR-3 ovarian, 119%; with HS 578T breast it was 25%; with NCI/ADR-RES ovarian it was 96%; in the test on T-47D breast, 101%; with BT-549 breast, 117%. Moreover, the growth in the test on MDA-MB-435 melanoma is 102%; with SW-620 colon, 88.1%; in the test with HCT-116 colon, 96.1%; with HCC-2998 colon it was 128%; with KM12 colon it was 87.8%.

For the compound `CC1=C([Se]CC(OC(=O)[C@@H](CO)NC(=O)OC(C)(C)C)C(=O)NCCCCCC(=O)OCc2ccccc2)C(=O)c2ccccc2C1=O` (stereo partly drawn), the growth in the test with SR leukemia is -4.61% (active); in the test on RPMI-8226 leukemia, -28.9% (active); with OVCAR-8 ovarian, -82.4% (active); in the test with OVCAR-5 ovarian, -70.5% (active); with OVCAR-4 ovarian it was -98.1% (active); in the test with SK-OV-3 ovarian it was -60.1% (active). In addition, the growth with IGROV1 ovarian is -93.9% (active); with OVCAR-3 ovarian, -82.1% (active); with HS 578T breast, 2.05% (active); in the test with NCI/ADR-RES ovarian, -76.6% (active); in the test on T-47D breast it was -94.3% (active); in the test with BT-549 breast, -98.6% (active). The growth with MDA-MB-435 melanoma is -83.3% (active); in the test with SW-620 colon it was -42% (active); with HCT-116 colon, -88.9% (active); in the test with HCC-2998 colon it was -92.5% (active); with KM12 colon it was -52.7% (active).

In the case of `CN(C)CCCN(CCC1CCCCC1)CCC1CCCCC1`, the growth is -35.3% (active) in the test with SR leukemia; 23.8% in the test on RPMI-8226 leukemia; 81.1% with OVCAR-8 ovarian; 83.3% in the test with OVCAR-5 ovarian; 71.2% in the test on OVCAR-4 ovarian; 97% in the test with SK-OV-3 ovarian. The growth in the test on IGROV1 ovarian was 39.7%; in the test on OVCAR-3 ovarian it was 34.6%; in the test on HS 578T breast, 58.1%; in the test on NCI/ADR-RES ovarian, 74.4%; in the test with T-47D breast it was -37.6% (active); with MDA-MB-435 melanoma it was -33.2% (active). Moreover, the growth in the test with SW-620 colon was 40.6%; in the test with MCF7 breast it was -24.1% (active); in the test with HCT-116 colon it was 29%; with HCC-2998 colon, -88.1% (active); with KM12 colon, 12%.

For `CCOc1ccc(N2C(=O)CCSC2=S)cc1`, the growth with SR leukemia was 116%; in the test on RPMI-8226 leukemia it was 104%; with OVCAR-8 ovarian, 104%; in the test on OVCAR-5 ovarian, 107%; in the test with OVCAR-4 ovarian it was 109%; with SK-OV-3 ovarian, 101%. The growth with IGROV1 ovarian is 99.1%; with OVCAR-3 ovarian, 114%; in the test with HS 578T breast, 105%; in the test with NCI/ADR-RES ovarian, 105%; with T-47D breast, 104%; with MDA-MB-435 melanoma, 98%. In addition, the growth is 104% in the test on SW-620 colon; 100% with MCF7 breast; 112% in the test on HCT-116 colon; 104% in the test on HCC-2998 colon; 107% in the test on KM12 colon.
